Bioassay records: PubChem BioAssay, Paczesny and Yang Labs, IUPUI and University of Michigan
Only a selection was taken, and hits are over-represented in it overall.
ST2 inh = inhibitors of human ST2 (IL1RL1) binding to IL-33, primary screen, biochemical, AlphaLISA. inhibition, % for hits at 17 µM. AID 1259354, 2018. actives 2.3% (n = 78,000). Interleukin-1 receptor-like 1 (Homo sapiens), Q01638. AlphaLISA ST2-Fc/biotin-IL-33 interaction, 1 h; in the data active = inhibition above about 30%
Target sequence (Q01638 whole entry, looked up): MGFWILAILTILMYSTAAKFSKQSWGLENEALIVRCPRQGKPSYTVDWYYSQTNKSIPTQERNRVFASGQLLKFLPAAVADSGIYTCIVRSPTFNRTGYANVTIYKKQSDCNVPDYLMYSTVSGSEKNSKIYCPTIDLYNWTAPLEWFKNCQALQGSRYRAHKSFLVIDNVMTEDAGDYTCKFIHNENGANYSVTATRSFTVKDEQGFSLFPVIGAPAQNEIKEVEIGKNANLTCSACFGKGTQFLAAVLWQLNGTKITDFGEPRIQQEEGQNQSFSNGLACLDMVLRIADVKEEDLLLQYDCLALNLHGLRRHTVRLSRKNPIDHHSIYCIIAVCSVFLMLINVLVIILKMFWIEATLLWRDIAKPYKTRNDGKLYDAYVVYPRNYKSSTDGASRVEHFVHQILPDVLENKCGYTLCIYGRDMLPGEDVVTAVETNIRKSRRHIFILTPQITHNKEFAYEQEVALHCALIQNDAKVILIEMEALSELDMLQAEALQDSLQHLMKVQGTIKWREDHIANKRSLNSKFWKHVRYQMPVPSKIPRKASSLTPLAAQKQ
Active calls of the source: *; i = inactive; ! = a repeat was not active.

SMILES	ST2 inh
CC(=O)CSc1nc(-c2cccs2)cc(C(F)(F)F)c1C#N	i
CC(C)(C)C(=O)Nc1nc(-c2ccc(Br)cc2)cs1	i
CC(C)(C)c1ccc(C(=O)Nc2c3c(nn2-c2ccc(F)cc2)CS(=O)C3)cc1 (configuration not stated)	i
O=C1OC(c2cc([N+](=O)[O-])ccc2Cl)=N/C1=C\c1cccc(I)c1	i
CCC(CC)C(=O)Nc1ccc(Nc2nc(C)cc(Nc3ccccc3)n2)cc1	i
CC(=O)Nc1ccc(Nc2nc(C)cc(Nc3ccccc3)n2)cc1	i
Cc1ccc(C(=O)Nc2cc(-c3nc4ncccc4o3)ccc2C)cc1C	i
COc1cc(-c2nc3sc4c(c3c(=O)[nH]2)CCCC4)ccc1O	i
CCCOc1ccc(CC(=N)N)cc1	i
CCOc1ccc(NC(=O)Cc2ccc(F)cc2)cc1	i
COc1ccccc1/C=C1/C(=O)N(c2ccccc2)N=C1C	i
O=S(=O)(Nc1ccc(Cl)cc1)c1cccc2cccnc12	i
O=C1c2ccccc2C(=O)N1CC(O)COc1ccccc1 (configuration not stated)	i
CC(C)c1cc(NCc2cccnc2N2CCCC(O)C2)nc(C(F)(F)F)n1 (configuration not stated)	i
CCNC(=O)O[C@@H]1CO[C@H]2[C@@H]1OC[C@@H]2NC(=S)Nc1cccc(C#N)c1	92%*
COc1ccc(C=C2c3cc([N+](=O)[O-])cc([N+](=O)[O-])c3-c3c2cc([N+](=O)[O-])cc3[N+](=O)[O-])cc1	51%*
Cc1cc(C)c([N+](=O)[O-])cc1NC(=O)c1cc2c(C)nn(-c3ccccc3)c2s1	i
c1ccc(N=c2scc(-c3ccccc3)n2Cc2ccco2)cc1	62%*
CC1(C)CC(=O)C2=C(C1)NC1=C(C(=O)CC(C)(C)C1)C2c1ccccc1	i
Cc1ccc(C23C[C@@H]4C[C@@H](CC(Cl)(C4)C2)C3)cc1N	i
CC1=C(C(=O)Nc2nc3ccccc3s2)C(c2ccccc2)C2=C(CCCC2=O)N1 (configuration not stated)	i
CCOc1ccc(-c2nc3s/c(=C\c4ccc(Cl)cc4)c(=O)n3n2)cc1	i
O=C1CC(C(=O)N2Cc3cnn(CCO)c3C2)c2ccccc21 (configuration not stated)	i
O=C(CCCOc1ccccc1)Nc1cc(Cl)c(Cl)cc1Cl	i
COc1ccccc1-n1c(SCC(=O)Nc2ccccc2)nc2c(c1=O)SCC2	35%*!
SMILES	ST2 inh
COc1ccc(-c2nc(S(=O)(=O)c3ccc(Cl)cc3)c(NCc3ccco3)o2)cc1	i
C=CCN(CC=C)S(=O)(=O)c1ccc(C(=O)Nc2nnc(C3CC3)o2)cc1	i
Cc1ccccc1OCc1nnc(SCC(=O)NCCc2ccccc2)n1C	i
CCCN(CCC)CCCNC(=O)c1cc2cc3ccc(Cl)cc3nc2o1	i
N=c1oc2ccc([N+](=O)[O-])cc2cc1C(=O)Nc1ccccc1Cl	i
CCOC(=O)C1C(=O)NC(SC)=C(C#N)C1c1ccccc1OC (configuration not stated)	i
COc1ccc(N=Cc2c(O)n(-c3ccccc3C)c(=O)c3ccccc23)cc1OC	48%*
Cc1c(C(=O)O)sc2ncnc(N3CCN(c4ccccc4F)CC3)c12	i
C=CCn1nc(C(=O)N2CCSCC2)c2c1CCC(NCCCSC)C2 (configuration not stated)	i
COC1=C(OC)C(=O)c2ccccc2C1=O	i
O=C(N1CCCCC1)[n+]1ccc(N2CCOCC2)cc1	i
OC1(c2ccccc2)CCN(Cc2cnc3c(-c4ccccc4)cnn3c2)CC1	33%*
C=CCSc1nnc2c(n1)OC(c1ccccc1)N(C(C)=O)c1ccccc1-2 (configuration not stated)	i
COc1cc(/C=C2\C=C(c3ccc(Cl)cc3)OC2=O)cc(I)c1OC	i
O=C(c1ccccc1F)N1CCN(c2ccc([N+](=O)[O-])c3cccnc23)CC1	35%*
CCC(C)Sc1nc(O)cc(=O)n1-c1ccccc1 (configuration not stated)	i
COC1CCN(S(=O)(=O)N2CC(c3ccccn3)C2)CC1	i
O=S(=O)(c1ccc([C@@H]2Nc3ccc(Br)cc3[C@@H]3C=CC[C@@H]32)cc1)N1CCOCC1	i
CC(=O)N1CCc2cc(N=Cc3cc([N+](=O)[O-])ccc3O)ccc21	i
N#C/C(=C\c1ccc(Br)cc1)c1nc(C2CC2)cs1	49%*
COc1cc(C2C3=C(CCCC3=O)NC3=C2C(=O)c2ccccc23)ccc1O (configuration not stated)	i
O=[N+]([O-])c1ccccc1OCC(O)CN1CCN(c2ccccc2F)CC1 (configuration not stated)	i
COc1ccc(N=Cc2c(O)n(-c3ccccc3C)c(=O)c3ccccc23)c(OC)c1	43%*
COc1ccc(N2COc3ccc(Cl)cc3C2)cc1	37%*
CC(NC(=O)CN1C(=O)/C(=C\c2cccc(Cl)c2)Sc2ccccc21)c1ccccc1 (configuration not stated)	i
SMILES	ST2 inh
CCN(CC)c1ccc(CNc2ccc3c(c2)ncn3C(C)(C)C)cc1	40%*
CCCCN(C)C(=O)C1c2cc(OC)c(OC)cc2C(=O)N(C)C1c1cccs1 (configuration not stated)	i
CCOC(=O)N1CCC(NCc2csc(-c3cnccn3)n2)CC1	i
Cc1cc(=O)c2c([nH]1)C(O)=C(CN(C)C)C(=O)C2=O	43%*
CC1CC(C)CN(CCCNC(=O)CSc2cc(=O)n(C)c3ccccc23)C1 (configuration not stated)	i
O=C1c2ccc(Oc3ccc4c(c3)C(=O)N(c3nccs3)C4=O)cc2C(=O)N1c1nccs1	i
O=C(O)CCCC(=O)Nc1ccc(C(=O)O)cc1	i
COc1cc(/C=C2\C(=O)N(c3ccc(Cl)c(C(=O)O)c3)N=C2C)cc(OC)c1OC	56%*
CC(=O)Oc1cccc(C2C3=C(c4ccccc4C3=O)N(C(C)=O)c3c2c(=O)n(C)c(=O)n3C)c1 (configuration not stated)	i
O=C1/C(=C/c2ccc(Cl)c([N+](=O)[O-])c2)Sc2ccccc21	i
O=[N+]([O-])c1ccc2nc(CSc3nc4ccccc4o3)[nH]c2c1	i
O=C(Cn1c(C(F)(F)F)nc2ccccc21)NC1CCCCC1	i
COc1ccc(C(=O)N2C[C@H]3CC=CC[C@H]3C2)cc1N1CCOCC1	i
CCN(CC)C(=NS(=O)(=O)c1cc(C)ccc1C)c1ccccc1	i
NC1=NCCN1c1ccccc1	i
O=C(O)C[C@@H]1CCN(C(=O)c2ccc3c(c2)OCO3)C[C@@H]1CC1=NCCc2ccccc21	i
